Among the data in PubChem BioAssay AID1851 (National Center for Advancing Translational Sciences (NCATS), 2009) are activity, negative = inhibition and AC50 values, retold here.

Out of some 16,000 compounds screened, about 5,100 (32%) were called active. Roughly 25% stayed inconclusive and do not appear here. The list shows a part of the results. A number with no mark means an inactive call. Calls follow the shape of the dose curve; as a rule, active = well fitted curve in the direction sought with a large enough effect; inconclusive = small, poorly fitted or top-dose-only effect, or effect the other way; inactive = no such curve, though single readings can be large or run the other way.
% is scaled to controls: 0 for no effect and ±100 for the full control effect.

Chain of Cytochrome P450 3A4 (Homo sapiens) (P08684 whole entry, looked up): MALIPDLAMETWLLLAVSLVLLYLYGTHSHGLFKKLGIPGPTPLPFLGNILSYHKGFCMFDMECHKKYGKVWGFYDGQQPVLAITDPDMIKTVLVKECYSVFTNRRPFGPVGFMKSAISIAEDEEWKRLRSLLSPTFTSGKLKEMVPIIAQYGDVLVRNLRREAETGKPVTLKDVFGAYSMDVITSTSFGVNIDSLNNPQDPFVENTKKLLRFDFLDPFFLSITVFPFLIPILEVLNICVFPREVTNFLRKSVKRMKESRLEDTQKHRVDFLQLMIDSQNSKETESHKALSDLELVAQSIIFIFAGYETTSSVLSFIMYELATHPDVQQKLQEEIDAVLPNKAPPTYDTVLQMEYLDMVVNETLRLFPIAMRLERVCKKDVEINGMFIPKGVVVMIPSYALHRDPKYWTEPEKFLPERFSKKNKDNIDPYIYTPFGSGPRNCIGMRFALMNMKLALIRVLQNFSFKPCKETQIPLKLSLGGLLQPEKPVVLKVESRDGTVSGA

This test has as its target Cytochrome P450 3A4 (Homo sapiens) (UniProt P08684). Description: Cytochrome panel assay with activity outcomes. The note with it: recombinant CYP, pro-luciferin dealkylation, luminescence, p450-cyp3a4; series mostly up to 57.1 µM. As to the method:
The P450 gene superfamily is involved in the metabolism and clearance of xenobiotics. This assay used various human CYP P450 isozymes to measure the dealkylation of various pro-luciferin substrates to luciferin. The luciferin is then measured by luminescence after the addition of a luciferase detection reagent. Pro-luciferin substrate concentration in the assay was equal to its KM for its CYP P450 isozyme. Inhibitors and some substrates limit the production of luciferin, and decrease measured luminescence.
NCGC Assay Protocol Summary:
1, Reagent, 2 uL, Isozyme and Pro-Luciferin
2, Library compounds, 23 nl, 40 uM to 0.24 nM dilution series
3, Controls, 23 nl, Isozyme specific inhibitor
4, Reagent, 2 uL, NADPH regeneration solution
5, Incubation time, 60 min, Isozyme specific temperature
6, Reagent, 4ul, Detection reagent
7, Incubation time, 20 min, Isozyme specific temperature
8, Detection, 1 sec, ViewLux luminescent read
The luciferase-based P450-GloTM Screening Systems were obtained from Promega (Madison, WI) for CYP 1A2 (V9770), CYP 2C9 (V9790), CYP2 C19 (V9880), CYP 2D6 (V9890), and CYP 3A4 Luciferin-PPXE (V9910) and were adapted for 1,536-well microplates and an automated protocol. The control compounds furafylline for 1A2 (F124), sulfaphenazole for CYP 2C9 (S0758), ketoconazole for CYP 2C19 (K1003), quinidine for 2D6 (Q3625), and ketoconazole for 3A4 (K1003) were purchased from Sigma Aldrich (St. Louis, MO). Recombinant P450 enzymes were obtained from baculovirus constructs expressed in insect cells (BD/Gentest).
Medium-binding white solid Kalypsys plates used. Mixtures kept on ice. 1A2: 10 nM 1A2, 100 uM Luc-ME, 100 mM KPO4; 2C9: 10 nM 2C9, 100 uM Luc-H, 25 mM KPO4; 2C19: 5 nM 2C19, 10 uM Luc-H EGE, 50 mM KPO4; 2D6: 5 nM 2D6, 30 uM Luc-ME EGE, 100 mM KPO4; 3A4: 10 nM, 25 uM Luc-PPXE. All amounts are reflected in their final concentration, working concentration is 2x.
NADPH regeneration solution: 1.3 mM NADP+, 3.3 mM glucose-6-phosphate, 3.3 mM MgCl2, 0.4 U/mL glucose-6-phosphate dehydrogenase for all isozymes, 200 mM KPO4 for 3A4. Mixture prepared at RT but kept on ice during automated run.
RT incubation in auxilliary plate hotel for 1A2, 2D6, and 3A4; 37C for 2C9 and 2C19.
Keywords: P450, CYP1A2, CYP2C19, CYP2C9, CYP2D6, CYP3A4, Luciferase, MLSMR, MLSCN, NIH Roadmap, qHTS, NCGC
Regarding `C#C[C@@]1(O)CC[C@@H]2[C@@H]3CCC4=CC(=O)CC[C@@]4(C)[C@H]3CC[C@]21C`, the activity, negative = inhibition entry was “inactive”.
The same measure, in the same setting: next, `C=C(C)[C@H]1CC[C@]2(C(=O)O)CC[C@]3(C)[C@@H](CC[C@H]4[C@@]5(C)CC[C@@H](O)C(C)(C)[C@@H]5CC[C@@]43C)[C@H]12`: “inactive”; `NO`: “inactive”; `CC[C@@]1(O)C(=O)OCc2c1cc1n(c2=O)Cc2cc3c(NC(=O)CN)cccc3nc2-1`: 0.232% [at 11.4 µM].
Turning to `CC[C@@H]1CN2CCc3cc(OC)c(OC)cc3[C@H]2C[C@@H]1C[C@@H]1NCCc2cc(O)c(OC)cc21`, the activity, negative = inhibition entry was “inactive”.
As usually defined, the AC50 is the concentration giving half of the maximal activity seen. Take `C=Cn1ccnc1P(=S)(c1nccn1C=C)C1CCCCC1`: the AC50 was 1.26 µM (active).
With `CC(C)[C@H](CO)Nc1nc(Nc2cccc(Cl)c2)c2ncn(C(C)C)c2n1`, the AC50 was 12.6 µM (active).
Same read-out and setting: the same measure for `O=C1c2ccccc2-c2cc([N+](=O)[O-])c([N+](=O)[O-])cc21`: 0.501 µM (active).
Turning to `NCc1cc(=O)[nH]o1`, the activity, negative = inhibition result was “inactive”.
With `CCN1CCN(c2ccc(NC(=O)C(C)C)cc2Cl)CC1`, the activity, negative = inhibition result was “inactive”.
Regarding `Cn1cc(C(=O)C(=O)N[C@H]2CN3CCC2CC3)c2ccccc21`, the activity, negative = inhibition result is “inactive”.
Regarding `CNCC/C=C\c1cccnc1`, the activity, negative = inhibition entry is “inactive”.
Same read-out and setting: next, `C[C@]12CC[C@H]3c4ccc(O)cc4CC[C@@H]3[C@H]1CC[C@@H]2OC(=O)CCc1ccccc1`: -2.52% [at 11.4 µM].
Take `O=C(CCN1CC2CCC(CC2)C1)c1cccs1`: the activity, negative = inhibition was -19.3% [at 11.4 µM].
Take `CCCc1cc2c(n1Cc1cccc(Cl)c1)C(C)C1CN(C(=O)c3ccccc3)C(C)(C(=O)OC)C21` (configuration not stated): the AC50 is 5.01 µM (active).
For the compound `C=C(CC1(C(C)NP(=O)(c2ccccc2)c2ccccc2)CC1)c1ccccc1` (configuration not stated), the AC50 was 3.98 µM (active).
With `NC(N)=Nc1ccc2[nH]c3c(c2c1)C[C@]1(O)[C@@H]2Cc4ccc(O)c5c4[C@]1(CCN2CC1CC1)[C@@H]3O5`, the activity, negative = inhibition result is “inactive”.
Take `C[C@@H]1Cc2cc3c(cc2C(c2ccc(N)cc2)=NN1)OCO3`: the AC50 was 2.51 µM (active).
With `Cn1cnc(CCN)c1`, the activity, negative = inhibition result is “inactive”.
In the case of `CC(C)c1c(CN(C)[C@@H](C)Cc2ccccc2)n(C)n(-c2ccccc2)c1=O`, the AC50 was 3.98 µM (active).
Regarding `CN1C(=O)COc2c(C(=O)N[C@@H]3CN4CCC3CC4)cc(Cl)cc21`, the activity, negative = inhibition result is “inactive”.
Same read-out and setting: the same measure for `Cn1c(=O)c2[nH]cnc2n(C)c1=O.[CH2-][C@H](Cc1cccc2cc(C(=O)O)c(=O)oc12)OC.[Hg].[OH-]`: 12.4% [at 11.4 µM].
Take `CCC(COC(=O)NC)NC(=O)Oc1ccccc1` (configuration not stated): the activity, negative = inhibition entry is “inactive”.
As to `COCCNC(=S)N1C2CCC1CC(NC(=O)NC13CC4CC(CC(C4)C1)C3)C2` (configuration not stated), the AC50 was 3.16 µM (active).
As for `NS(=O)(=O)c1cc([C@@]2(O)NC(=O)c3ccccc32)ccc1Cl`, the activity, negative = inhibition entry is “inactive”.
On the same count and under the same terms, the same measure for `c1ccc(N2CCC3(CCNCC3)CC2)cc1`: “inactive”.
Consider `Cc1ccc(C2CC(=O)C(C=NCCN3CCN(C(=O)Cc4ccccc4)CC3)=C(O)C2)cc1` (configuration not stated), for which the AC50 was 3.16 µM (active).
Take `COc1ccc2c(c1O)-c1c(OC)c(OC)cc3c1[C@H](C2)N(C)CC3`: the activity, negative = inhibition result was “inactive”.
As to `Cc1cc(C)c(-n2c(O)c(C=NCCN3CCOCC3)c(=O)[nH]c2=O)c(C)c1`, the AC50 was 25.1 µM (active).
In the case of `O=C(O)CNC(=O)[C@@H](CS)Cc1ccccc1`, the activity, negative = inhibition is -3.06% [at 25.6 µM].
`CC(C)c1ccc(C(O)(C(=O)O)c2ccc(C(C)C)cc2)cc1`: the activity, negative = inhibition was 19.4% [at 11.4 µM].
With `COc1cc2c3cc1Oc1c(O)c(OC)cc4c1[C@@H](Cc1ccc(cc1)Oc1cc(ccc1O)C[C@H]3N(C)CC2)N(C)CC4`, the activity, negative = inhibition was -12.1% [at 11.4 µM].
`Nc1ccc(S(=O)(=O)c2ccc(NCN3C(=O)NC(=O)C(=O)C3=O)cc2)cc1`: the AC50 is 2 µM (active).
For `CCCN1CCC[C@@H]2Cc3[nH]ncc3C[C@H]21`, the activity, negative = inhibition entry was “inactive”.
Same read-out and setting: next, `O=C(Oc1ccccc1)N1CCC2(CCCN(C(c3ccccc3)c3ccccc3)C2)CC1`: “inactive”; `CCN1C[C@@]2(COC)CC[C@H](OC)[C@]34[C@@H]1[C@]1(OCO[C@@]15C[C@@H](OC)C1C[C@H]3[C@H]5[C@@H]1OC)[C@H](O)[C@@H]24`: “inactive”.
Still for that read-out and setting: next, `COc1cc(C(=O)OC2C[C@H]3CC[C@@H](C2)N3C)ccc1O` (some centres not stated): “inactive”.
For the compound `C(=C/c1ccccc1)/CN1CCN(CCOC(c2ccccc2)c2ccccc2)CC1`, the activity, negative = inhibition result was “inactive”.
Same read-out and setting: next, `Cc1ncc([N+](=O)[O-])n1CCN=[N+]=[N-]`: -15.3% [at 11.4 µM]; `N[C@@H](Cn1cc(I)c(=O)[nH]c1=O)C(=O)O`: “inactive”.
On to `O=C(N/N=C(\c1ccccc1)c1cccnc1)C(O)(c1ccccc1)c1ccccc1`, for which the AC50 was 7.94 µM (active).
For the compound `Cc1c2ccncc2c(C)c2c1[nH]c1ccccc12`, the AC50 was 0.158 µM (active).
As to `NC[C@@H](CC(=O)O)c1ccc(Cl)cc1`, the activity, negative = inhibition is -14.9% [at 25.6 µM].
Take `CN(N=O)c1cc(O)ccc1O`: the activity, negative = inhibition result was “inactive”.
Regarding `C[C@@]12CC[C@@H]3[C@H](CCC4=CC(=O)CC[C@]43C)[C@@H]1CC[C@@H]2C(=O)COS(=O)(=O)c1ccc(Br)cc1`, the activity, negative = inhibition was 20.5% [at 11.4 µM].
On the same count and under the same terms, next, `C[C@H](Br)C(=O)c1ccc2cc(Br)c3ccccc3c2c1`: -23.5% [at 11.4 µM]; `COc1ccc(OC)c([C@H](O)[C@H](C)N)c1`: “inactive”.
Take `NC(N)=NS(=O)(=O)c1ccc(N)cc1`: the activity, negative = inhibition result was “inactive”.
Still for that read-out and setting: next, `O=C1CS[C@@H](c2ccccc2Cl)c2cc(Cl)ccc2N1`: “inactive”.
Take `C[C@H](N)c1cccc(Cl)c1Cl`: the AC50 is 25.1 µM (active).
`COC(=O)NC/C=C\c1nc(CC/C=C\C(=O)O[C@H]2C[C@H]3CC(=O)O[C@@H](/C=C\CC(C)C)C[C@@H]4CC[C@H](C)[C@H](C[C@@H](OC)C[C@H](C2)O3)O4)co1`: the AC50 was 5.01 µM (active).
In the case of `CN(C)CCN(C)CCc1ccc(Cl)c(Cl)c1`, the activity, negative = inhibition entry was “inactive”.
Consider `C[C@@]12CCC(=O)C=C1C=C[C@H]1[C@H]3CC[C@](O)(CCC(=O)O)[C@]3(C)CC[C@@H]12`, for which the activity, negative = inhibition entry is “inactive”.
For the compound `N[C@@H](CP(=O)(O)O)C(=O)O`, the activity, negative = inhibition was -3.52% [at 11.4 µM].
The same measure, in the same setting: next, `Cc1nc(N)sc1CCN`: “inactive”.
In the case of `C[C@@]12CC[C@@H]3c4ccc(O)cc4CC[C@H]3[C@H]1CC[C@H]2O`, the activity, negative = inhibition result is “inactive”.
On to `COc1ccc2[nH]c3c(c2c1)CCNC3`, for which the activity, negative = inhibition entry was “inactive”.
As for `O=C(Nc1ccc(F)cc1F)c1cccnc1Oc1cccc(C(F)(F)F)c1`, the activity, negative = inhibition result is “inactive”.
In the case of `CCCN(CCC)[C@@H]1CCc2cccc(O)c2C1`, the activity, negative = inhibition entry is “inactive”.
Still for that read-out and setting: next, `O=[N+]([O-])c1cc([As](=O)(O)O)ccc1O`: “inactive”; `NS(=O)(=O)c1ccc(-c2ccc([As](=O)(O)O)cc2)cc1`: -4.52% [at 11.4 µM]; `CCCN(CCC)[C@@H]1CCc2ccc(O)cc2C1`: “inactive”.
Regarding `CN(C)[C@@H]1C(=O)C(C(N)=O)=C(O)[C@]2(O)C(=O)C3=C(O)c4c(O)cccc4[C@](C)(O)[C@H]3C[C@@H]12`, the activity, negative = inhibition was -3.93% [at 11.4 µM].
On the same count and under the same terms, next, `CC(=O)O[C@H]1C[C@@H](O[C@@H]2[C@H](C)O[C@H](O[C@@H]3[C@H](C)O[C@H](O[C@@H]4CC[C@@]5(C)[C@@H](CC[C@]6(C)[C@]5(C)C[C@H](O)[C@]5(C)[C@@H](C7=CC(=O)OC7)CC[C@@]56O)C4)C[C@@H]3O)C[C@@H]2O)O[C@@H](C)[C@H]1O[C@H]1O[C@@H](CO)[C@@H](O)[C@@H](O)[C@@H]1O`: “inactive”; `COC(=O)[C@H](N)CCCN=C(N)N[N+](=O)[O-]`: “inactive”.
As to `O=P(O)(O)C(Cl)(Cl)P(=O)(O)O`, the activity, negative = inhibition entry was “inactive”.
As to `CCCCC/C=C\C/C=C\C/C=C\C/C=C\CCCC(=O)Nc1ccc(O)cc1`, the concentration at half-maximal activity (AC50) is 5.01 µM (active).
